Reference: PubChem BioAssay (NCATS)
Results filed as inconclusive are left out. The source made the active and inactive calls. Calls come from the whole dose curve; as a rule, active = well fitted curve in the direction sought with a large enough effect; inconclusive = small, poorly fitted or top-dose-only effect, or another doubt; inactive = no such curve, though single readings can be large; an effect the other way counts as inactive or inconclusive.

Assays:
[1] = biological target: Endonuclease 4 (Escherichia coli (strain K12)) (UniProt P0A6C1); assay: Counterscreen for APE1 Inhibitors: qHTS Validation Assay for Inhibitors of Endonuclease IV (AID 1708)
How it was run: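 qHTS concentration-response format; LOPAC1280 tested under APE1-screen conditions. 2 nM enzyme, 15 min compound preincubation at RT, then 50 nM TAMRA/BHQ-2 abasic substrate; kinetic fluorescence read, three reads at 60 s intervals.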

[2] = qHTS for differential inhibitors of proliferation of Plasmodium falciparum line W2 (AID 1883); conditions: Potency: Plasmodium falciparum W2 proliferation inhibition;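 note: parasites grown with compound for 72 h before lysis and staining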; note: potency is the fitted concentration of half-maximal effect
[3] = biological target: Ferritin light chain (Equus caballus) (UniProt P02791); assay: qHTS Validation Assay for Identification of Novel General Anesthetics (AID 2323); note: series mostly up to about 77 µM
How it was run: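 Apoferritin from horse spleen (10 uM) was mixed with 1-aminoanthracene at 50% saturation in PBS, then compounds were added. After 10 min at room temperature, fluorescence was read (ex 380 nm, em 535 nm) and normalized to free-probe and complex controls.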

[4] = Quantitative high throughput screen for delayed death inhibitors of the malarial parasite plastid, 96 hour incubation (AID 488745);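 note: luciferase-expressing P. falciparum in erythrocytes at 2% hematocrit and 0.1% parasitemia; series mostly up to about 29 µM; nearly all actives have a fitted effect of over 70% in size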
How it was run: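 Infected erythrocytes were added to compound in Albumax-supplemented RPMI 1640 at 0.1% parasitemia and 2% hematocrit (final), incubated 96 h at 37 C under 5% CO2, then luciferase reagent was added and luminescence measured.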

[5] = biological target: Voltage-gated inwardly rectifying potassium channel KCNH2 (Homo sapiens) (UniProt Q12809); assay: qHTS Assay for Small Molecule Inhibitors of the Human hERG Channel Activity (AID 588834);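 note: top concentration of the series differs between compounds; lower thallium flux fluorescence means stronger hERG block; nearly all actives have a fitted effect of over 50% in size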
How it was run: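 Measured: FluxOR fluorescence after thallium stimulation in U2OS cells transduced with hERG by baculovirus. Compounds pre-incubated around 10 min; medium Opti-MEM with 2% FCS. AC50 from Hill equation.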

[6] = qHTS for differential inhibitors of proliferation of Plasmodium falciparum line 3D7 (AID 1876); note: potency is the fitted concentration of half-maximal effect
[7] = qHTS for differential inhibitors of proliferation of Plasmodium falciparum line D10 (AID 1877);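 note: parasites grown with compound for 72 h before DNA staining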
[8] = qHTS for differential inhibitors of proliferation of Plasmodium falciparum line HB3 (AID 1886); conditions: Potency: Plasmodium falciparum HB3 proliferation inhibition;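 note: parasites grown with compound for 72 h before SYBR Green readout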; note: potency is the fitted concentration of half-maximal effect
[9] = Quantitative high throughput screen for delayed death inhibitors of the malarial parasite plastid, 48 hour incubation (AID 488752); note: nearly all actives have a fitted effect of over 65% in size
How it was run: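 Readout is firefly luciferase luminescence from a reporter integrated into the parasite genome, with lower signal taken as inhibited growth. Infected red cells (0.1% parasitemia, 2% hematocrit final) are cultured with compound for one 48 h cycle at 37 C.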

Measured: Potency

Chain of Voltage-gated inwardly rectifying potassium channel KCNH2 (Homo sapiens) (Q12809 whole entry, looked up): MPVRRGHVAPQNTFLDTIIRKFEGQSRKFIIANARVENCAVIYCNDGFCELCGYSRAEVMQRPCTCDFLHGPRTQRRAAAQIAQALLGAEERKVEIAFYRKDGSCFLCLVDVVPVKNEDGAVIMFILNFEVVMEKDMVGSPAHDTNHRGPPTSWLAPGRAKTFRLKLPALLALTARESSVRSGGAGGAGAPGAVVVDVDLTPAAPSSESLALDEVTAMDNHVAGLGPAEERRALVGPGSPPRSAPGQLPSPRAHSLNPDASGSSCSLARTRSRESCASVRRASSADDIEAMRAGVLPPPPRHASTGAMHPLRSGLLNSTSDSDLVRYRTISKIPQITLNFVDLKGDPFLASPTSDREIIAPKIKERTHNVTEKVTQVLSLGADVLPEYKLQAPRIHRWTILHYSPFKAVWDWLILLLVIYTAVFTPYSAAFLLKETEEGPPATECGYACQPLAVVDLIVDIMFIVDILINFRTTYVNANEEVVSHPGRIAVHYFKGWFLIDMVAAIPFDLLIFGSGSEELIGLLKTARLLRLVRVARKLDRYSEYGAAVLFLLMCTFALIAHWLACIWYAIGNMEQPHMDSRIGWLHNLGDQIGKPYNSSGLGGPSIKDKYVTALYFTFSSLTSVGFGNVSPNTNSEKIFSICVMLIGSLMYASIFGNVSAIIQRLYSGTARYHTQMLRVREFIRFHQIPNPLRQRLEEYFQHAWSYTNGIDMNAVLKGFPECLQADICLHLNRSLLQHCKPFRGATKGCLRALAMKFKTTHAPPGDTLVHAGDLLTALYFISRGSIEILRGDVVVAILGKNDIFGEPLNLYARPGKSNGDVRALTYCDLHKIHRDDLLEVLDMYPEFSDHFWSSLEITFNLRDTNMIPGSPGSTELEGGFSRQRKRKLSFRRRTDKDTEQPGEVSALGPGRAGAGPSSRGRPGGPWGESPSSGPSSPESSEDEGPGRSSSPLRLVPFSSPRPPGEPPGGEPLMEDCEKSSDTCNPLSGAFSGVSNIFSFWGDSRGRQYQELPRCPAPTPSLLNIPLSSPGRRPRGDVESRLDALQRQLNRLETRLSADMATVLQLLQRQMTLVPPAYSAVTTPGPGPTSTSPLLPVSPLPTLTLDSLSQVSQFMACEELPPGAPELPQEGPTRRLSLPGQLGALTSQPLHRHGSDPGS
Chain of Ferritin light chain (Equus caballus) (P02791 2-175 limits assumed): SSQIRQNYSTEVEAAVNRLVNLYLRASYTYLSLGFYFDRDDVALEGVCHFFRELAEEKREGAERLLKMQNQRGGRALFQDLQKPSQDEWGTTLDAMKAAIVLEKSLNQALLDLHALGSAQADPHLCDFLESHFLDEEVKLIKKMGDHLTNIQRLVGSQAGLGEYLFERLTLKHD

COc1cc(C=C(C#N)C#N)cc(O)c1O
inactive: [1] | [3] | [4] | [5]
active: [2] 10 µM

CC[C@@H](CO)NC(=O)[C@H]1C=C2c3cccc4c3c(cn4C)C[C@H]2N(C)C1
inactive: [1] | [3] | [5]

CN1C[C@@H](CS(=O)(=O)N(C)C)C[C@@H]2c3cccc4c3c(cn4C)C[C@H]21
active: [6] 3.98 µM | [2] 3.55 µM
inactive: [1] | [3] | [5]

C[N+]1(C)C2CC(OC(=O)C(CO)c3ccccc3)CC1C1OC12 (configuration not stated)
inactive: all assays above

CCCC[N+]1(C)C2CC(OC(=O)C(CO)c3ccccc3)CC1C1OC12 (configuration not stated)
not listed: [2] | [6]
inactive: all other assays above

Nc1ncnc2c1ncn2[C@@H]1O[C@H](COP(=O)(O)CP(=O)(O)OP(=O)(O)O)[C@H](O)[C@H]1O
inactive: all assays above

C[C@H]1C2Cc3ccc(O)cc3[C@]1(C)CCN2CC1CC1
active: [2] 2.82 µM
inactive: all other assays above

COc1cc(C[C@@H](C)N)c(OC)cc1I
active: [2] 3.98 µM
inactive: all other assays above

COc1ccc2c3c1O[C@H]1C(=O)CC[C@@]4(O)C(C2)N(CC2CC2)CCC314 (some centres not stated)
active: [2] 11.2 µM
not listed: [5]
inactive: all other assays above

CCC(CO)NC(=O)[C@@H]1C=C2c3cccc4[nH]cc(c34)C[C@H]2N(C)C1 (some centres not stated)
inactive: [3] | [9] | [5]
active: [6] 14.1 µM | [2] 12.6 µM | [8] 10 µM

CCN1C[C@]2(C)CC[C@H](O)[C@@]34[C@@H]5C[C@@H]6[C@@H](OC)C[C@@](O)(C5[C@H]6O)[C@@H](C[C@@H]23)[C@@H]14
not listed: [2] | [9]
inactive: all other assays above
